Experimental data as given in PubChem BioAssay (NCI).
Compounds without any hit were thinned out: in the full panel of roughly 83,000, 20% have a hit.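 Cell lines were cultured in 96-well plates, exposed to a single compound concentration, and assessed for percent growth 48 hours later.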 Active and inactive are the calls of the source. How the source made its calls: active means growth percent below 10; inactive means the rest.

Assays:
Assay in all cases: NCI-60 one-dose screen, 48 h (100 = growth as untreated, 0 = no growth, -100 = all killed)
Details in all cases: 10 µM unless noted
NCI-H23 lung = test system: NCI-H23 lung
NCI-H226 lung = test system: NCI-H226 lung
NCI-H322M lung = test system: NCI-H322M lung
HOP-62 NSCLC = test system: HOP-62 NSCLC
NCI-H460 lung = test system: NCI-H460 lung
HOP-92 NSCLC = test system: HOP-92 NSCLC
NCI-H522 lung = test system: NCI-H522 lung
A549/ATCC NSCLC = test system: A549/ATCC NSCLC
786-0 renal = test system: 786-0 renal
COLO 205 colon = test system: COLO 205 colon

Measured: growth

NS(=O)(=O)c1cnccc1Oc1cccc2cccnc12
inactive: NCI-H23 lung 90.9% | NCI-H226 lung 97.3% | NCI-H322M lung 99.6% | HOP-62 NSCLC 86.8% | NCI-H460 lung 108% | HOP-92 NSCLC 78.4% | NCI-H522 lung 95.7% | A549/ATCC NSCLC 94.6% | 786-0 renal 97.7% | COLO 205 colon 103%

O=[N+]([O-])c1ccc(N2c3ccncc3Sc3ccncc32)cc1
inactive: NCI-H23 lung 102% | NCI-H226 lung 105% | NCI-H322M lung 105% | HOP-62 NSCLC 104% | NCI-H460 lung 122% | HOP-92 NSCLC 80.2% | NCI-H522 lung 87.8% | 786-0 renal 107% | COLO 205 colon 111%

O=C1/C(=C2/C=Nc3ccccc32)N(O)c2ccccc21
inactive: NCI-H23 lung 56.8% | NCI-H226 lung 77% | NCI-H322M lung 108% | HOP-62 NSCLC 95.6% | NCI-H460 lung 91.4% | HOP-92 NSCLC 124% | NCI-H522 lung 57.1% | A549/ATCC NSCLC 94.2% | 786-0 renal 104% | COLO 205 colon 104%

C=C(C)[C@@H]1CC[C@]2(C(=O)NC3CCCCC3)CC[C@]3(C)[C@H](CC[C@@H]4[C@@]5(C)CCCNC(C)(C)[C@@H]5CC[C@]43C)[C@@H]12
inactive: NCI-H23 lung 76.7% | NCI-H226 lung 63% | NCI-H322M lung 65.7% | HOP-62 NSCLC 80.4% | HOP-92 NSCLC 62.3% | NCI-H522 lung 60% | A549/ATCC NSCLC 41.2% | 786-0 renal 62.7%
active: NCI-H460 lung -56.5% | COLO 205 colon -63.1%

O=c1c2c3c(sc2n2c(-c4cn(-c5ccccc5)nc4-c4ccc(Cl)cc4)nnc2n1Cc1ccccc1)CCCC3
inactive: NCI-H23 lung 94.3% | NCI-H226 lung 107% | NCI-H322M lung 102% | HOP-62 NSCLC 94.6% | NCI-H460 lung 106% | HOP-92 NSCLC 81.8% | NCI-H522 lung 77.5% | 786-0 renal 99.6% | COLO 205 colon 111%

CN(C)CCNc1nc2ccccc2c2c1c1c(n2Cc2ccccc2)-c2ccccc2C1=O
active: NCI-H23 lung -74.8% | NCI-H226 lung -57.1% | NCI-H322M lung -79.5% | HOP-62 NSCLC -90.4% | NCI-H460 lung -98.6% | HOP-92 NSCLC -78.7% | NCI-H522 lung -69.2% | A549/ATCC NSCLC -73% | 786-0 renal -89.6% | COLO 205 colon -76.9%

Cc1cc(C)c2c(-c3nnc(N)s3)cc(=O)oc2c1
inactive: NCI-H23 lung 96.3% | NCI-H226 lung 100% | NCI-H322M lung 99% | HOP-62 NSCLC 111% | NCI-H460 lung 103% | HOP-92 NSCLC 115% | NCI-H522 lung 101% | 786-0 renal 99.4% | COLO 205 colon 116%

CC(C)CC(NC(=O)CN(Cc1ccccc1)S(C)(=O)=O)C(=O)O (stereo not given)
active: HOP-92 NSCLC -0.442%
inactive: NCI-H23 lung 93.1% | NCI-H226 lung 104% | NCI-H322M lung 93.8% | HOP-62 NSCLC 96% | NCI-H460 lung 98.7% | NCI-H522 lung 103% | 786-0 renal 93.6% | COLO 205 colon 112%

c1cc2ccc3cc2cc1CNCCOCCNCc1ccc2ccc(cc2c1)CNCCOCCNC3
inactive: 786-0 renal 43.5%
active: NCI-H23 lung -52.6% | NCI-H226 lung -29.4% | NCI-H322M lung -10.7% | HOP-62 NSCLC -10.2% | NCI-H460 lung -9.48% | HOP-92 NSCLC -31.5% | NCI-H522 lung -61.6% | A549/ATCC NSCLC 0.178% | COLO 205 colon -53.2%

CCN(CC)CCn1nc2c3c(cccc3c1=O)-c1ccccc1-2
inactive: NCI-H23 lung 23.7% | NCI-H322M lung 30.6% | HOP-62 NSCLC 11.1% | NCI-H522 lung 10.8% | 786-0 renal 33.3% | COLO 205 colon 15.8%
active: NCI-H226 lung -39.9% | NCI-H460 lung 3.42% | HOP-92 NSCLC -6.84%

Fc1ccc(CNc2c3ccccc3nc3ccccc23)cc1F
active: HOP-92 NSCLC -8.56%
inactive: NCI-H23 lung 35.2% | NCI-H226 lung 47.6% | NCI-H322M lung 39% | HOP-62 NSCLC 51.3% | NCI-H460 lung 14.6% | NCI-H522 lung 37% | A549/ATCC NSCLC 29.1% | 786-0 renal 31.4% | COLO 205 colon 16.1%

c1c[nH]c(CNC2CCCCC2)c1
inactive: NCI-H23 lung 97.7% | NCI-H226 lung 102% | NCI-H322M lung 104% | HOP-62 NSCLC 103% | NCI-H460 lung 105% | HOP-92 NSCLC 72.9% | NCI-H522 lung 109% | A549/ATCC NSCLC 103% | 786-0 renal 112% | COLO 205 colon 115%

COc1ccc(C2CC(c3cccc(OC)c3)=NN2C(=O)c2cc(OC)c(OC)c(OC)c2)cc1 (stereo not given)
inactive: NCI-H23 lung 30.6% | NCI-H226 lung 79.9% | NCI-H322M lung 45.1% | HOP-62 NSCLC 39.9% | NCI-H460 lung 11.4% | HOP-92 NSCLC 35.9% | A549/ATCC NSCLC 32.5% | 786-0 renal 21.6%
active: NCI-H522 lung 2.3% | COLO 205 colon -1.64%

Cc1ccc(C(=O)COc2cccc(/C=C3\Oc4ccccc4C3=O)c2)cc1
inactive: NCI-H23 lung 90.5% | NCI-H226 lung 80.9% | NCI-H322M lung 101% | HOP-62 NSCLC 97.1% | NCI-H460 lung 119% | HOP-92 NSCLC 89.8% | NCI-H522 lung 78.2% | A549/ATCC NSCLC 96.9% | 786-0 renal 97.6% | COLO 205 colon 115%

O=C(Nc1ccccc1)Nc1cccc(Oc2nnc(Cl)c3ccccc23)c1
inactive: NCI-H23 lung 32.7% | NCI-H322M lung 47.3% | NCI-H460 lung 25.3% | A549/ATCC NSCLC 11.2% | 786-0 renal 38.2% | COLO 205 colon 35.2%
active: NCI-H226 lung 8.66% | HOP-62 NSCLC -43.4% | HOP-92 NSCLC -7.51% | NCI-H522 lung 2%

Clc1cccc(Cl)c1C(Nc1nc2ccccc2s1)Nc1nc2ccccc2s1
inactive: NCI-H23 lung 101% | NCI-H226 lung 89.9% | NCI-H322M lung 106% | HOP-62 NSCLC 99.7% | NCI-H460 lung 105% | HOP-92 NSCLC 17.3% | NCI-H522 lung 90.8% | 786-0 renal 110% | COLO 205 colon 114%

N#C/C(=C\c1ccc(Br)cc1)n1nnc2cc(F)c(F)cc21
active: HOP-92 NSCLC -9.69%
inactive: NCI-H23 lung 28.5% | NCI-H226 lung 37.3% | NCI-H322M lung 58.6% | HOP-62 NSCLC 25.9% | NCI-H460 lung 30.5% | NCI-H522 lung 19.9% | 786-0 renal 23.2% | COLO 205 colon 25.7%

CCCCNC(=O)Oc1ccc2c(=O)c3sc4c(=O)c5ccccc5c(=O)c4c3c(=O)c2c1
active: NCI-H23 lung -47.6% | NCI-H226 lung -89% | NCI-H322M lung -96.8% | HOP-62 NSCLC -79.1% | NCI-H460 lung -74.6% | HOP-92 NSCLC -30.4% | NCI-H522 lung -69.5% | 786-0 renal -37% | COLO 205 colon -84.9%

COc1cc(C2CC(=O)Nc3c2c(C)nn3-c2nc3ccccc3[nH]2)c(OC)c(OC)c1OC (stereo not given)
inactive: NCI-H23 lung 82.6% | NCI-H226 lung 89.7% | NCI-H322M lung 95.2% | HOP-62 NSCLC 44.3% | NCI-H460 lung 39% | HOP-92 NSCLC 75.7% | NCI-H522 lung 33.3% | A549/ATCC NSCLC 43.2% | 786-0 renal 27.6% | COLO 205 colon 41.2%

C[n+]1cccc(CC(=O)NO)c1
inactive: NCI-H23 lung 102% | NCI-H226 lung 89.3% | NCI-H322M lung 97.2% | HOP-62 NSCLC 92.7% | NCI-H460 lung 101% | HOP-92 NSCLC 82.5% | NCI-H522 lung 84.6% | A549/ATCC NSCLC 68.1% | 786-0 renal 106% | COLO 205 colon 97.7%

N#Cc1c(-c2cccc(Cl)c2)cc(-c2cccc(Cl)c2)[nH]c1=O
inactive: NCI-H23 lung 79.8% | NCI-H226 lung 94% | NCI-H322M lung 87.2% | HOP-62 NSCLC 71.3% | NCI-H460 lung 77.1% | HOP-92 NSCLC 44% | NCI-H522 lung 64.4% | 786-0 renal 87.6% | COLO 205 colon 108%

Cc1ccccc1NC(=O)N/C(N)=N/c1nc(-c2cccc([N+](=O)[O-])c2)cs1
inactive: NCI-H23 lung 16.8% | NCI-H226 lung 58.8% | NCI-H322M lung 90.7% | HOP-62 NSCLC 42.3% | NCI-H460 lung 27% | HOP-92 NSCLC 60.2% | NCI-H522 lung 18% | A549/ATCC NSCLC 54.2% | 786-0 renal 71.6% | COLO 205 colon 37.5%

O=c1c2cc(F)ccc2sc2c(NCCN3CCCCC3)nc3ccccc3c12
inactive: NCI-H23 lung 65.6% | NCI-H226 lung 77% | NCI-H322M lung 70.9% | HOP-62 NSCLC 64.4% | NCI-H460 lung 18.3% | HOP-92 NSCLC 34.2% | NCI-H522 lung 34.2% | 786-0 renal 41% | COLO 205 colon 48%

COC(=O)[C@]12CC[C@@H](C)[C@H](C)[C@@H]1C1=CC[C@@H]3[C@@]4(C)C(C=O)=C[C@@](C)(COS(C)(=O)=O)[C@@H]4C(=O)C[C@@]3(C)[C@]1(C)CC2
inactive: NCI-H23 lung 35.3% | NCI-H226 lung 67.2% | NCI-H322M lung 89.2% | HOP-62 NSCLC 41.7% | NCI-H460 lung 42.4% | HOP-92 NSCLC 39.8% | NCI-H522 lung 22.2% | 786-0 renal 40.7% | COLO 205 colon 32.1%

C[C@H]1[C@H]2[C@H]3CC[C@@H]4[C@@]5(C)C/C(=C/c6cccnc6)C(=O)C(C)(C)[C@@H]5CC[C@@]4(C)[C@]3(C)CC[C@]23CO[C@]1(C)[C@@H](C(=O)/C=C\c1cccnc1)C3
active: NCI-H23 lung -48.7% | NCI-H226 lung -13.5% | HOP-62 NSCLC -13.6% | NCI-H460 lung -45.3% | HOP-92 NSCLC -20% | A549/ATCC NSCLC -24.6% | 786-0 renal -39% | COLO 205 colon -56.8%
inactive: NCI-H322M lung 46.4%

Cn1c(=O)c2c(nc(Cl)n2CCl)n(C)c1=O
inactive: NCI-H226 lung 120% | NCI-H322M lung 103% | HOP-62 NSCLC 115% | NCI-H460 lung 111% | HOP-92 NSCLC 97.6% | NCI-H522 lung 84.8% | 786-0 renal 90.4% | COLO 205 colon 60.8%
active: NCI-H23 lung 3.75%

O=C1/C(=C/c2ccccc2)CCc2nc3ccccc3c(/C=C/c3ccc(Cl)cc3)c21
inactive: NCI-H23 lung 85.5% | NCI-H226 lung 92.3% | NCI-H322M lung 94.6% | HOP-62 NSCLC 110% | NCI-H460 lung 93.4% | HOP-92 NSCLC 79.8% | A549/ATCC NSCLC 93.5% | 786-0 renal 99.8% | COLO 205 colon 104%

Cc1ccc(/C=C2\C(=O)N(C)c3ccc(S(=O)(=O)Nc4ccc(C(C)(C)C)cc4)cc32)s1
inactive: NCI-H23 lung 64.1% | NCI-H226 lung 86% | NCI-H322M lung 58.7% | HOP-62 NSCLC 31.8% | NCI-H460 lung 32.1% | HOP-92 NSCLC 60% | A549/ATCC NSCLC 33.1% | 786-0 renal 40.1% | COLO 205 colon 70.9%
